Source: PubChem BioAssay (NCATS)
Records with an inconclusive call do not appear. Calls of active or inactive are those of the source. Calls come from the whole dose curve; as a rule, active = well fitted cell-killing curve with a large enough effect; inconclusive = small, poorly fitted or top-dose-only effect, or effect the other way; inactive = flat fitted curve, though single readings scatter. Where a SMILES comes first, the peptide text is derived from it.

What was measured:
Experiment in all cases: Primary qHTS to identify gynecologic anti-cancer compounds using libraries of approved drugs and bioactive compounds (AID 1345084); note: nearly all actives have a fitted effect of over 55% in size
[1] = tested on: C33A; conditions: Gynecologic cancer cell panel viability, ATPlite luminescence, 48 h; series mostly up to 57.5 µM
Procedure, shortened: (§1)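 Five-concentration response, 48 h; readout is ATP-driven luciferase luminescence.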

[2] = tested on: CAOV3; conditions: Gynecologic cancer cell panel viability, ATPlite luminescence, 48 h; series mostly up to 57.5 µM
Procedure, shortened: as §1

[3] = tested on: CASKI; conditions: Gynecologic cancer cell panel viability, ATPlite luminescence, 48 h; series mostly up to 57.5 µM
Procedure, shortened: as §1

[4] = tested on: Es-2; conditions: Gynecologic cancer cell panel viability, ATPlite luminescence, 48 h; series mostly up to 57.5 µM
Procedure, shortened: as §1

[5] = tested on: HeLa; conditions: Gynecologic cancer cell panel viability, ATPlite luminescence, 48 h; series mostly up to 57.5 µM
Procedure, shortened: as §1

[6] = tested on: Hek293T; conditions: Gynecologic cancer cell panel viability, ATPlite luminescence, 48 h, control line for the selectivity index; series mostly up to 57.5 µM
Procedure, shortened: as §1

[7] = tested on: JEG-3; conditions: Gynecologic cancer cell panel viability, ATPlite luminescence, 48 h; series mostly up to 57.5 µM
Procedure, shortened: as §1

[8] = tested on: OV90; conditions: Gynecologic cancer cell panel viability, ATPlite luminescence, 48 h; series mostly up to 57.5 µM
Procedure, shortened: as §1

[9] = tested on: PA-1; conditions: Gynecologic cancer cell panel viability, ATPlite luminescence, 48 h; series mostly up to 57.5 µM
Procedure, shortened: as §1

[10] = tested on: SKOV3; conditions: Gynecologic cancer cell panel viability, ATPlite luminescence, 48 h; series mostly up to 57.5 µM
Procedure, shortened: as §1

[11] = tested on: Tov-21-G; conditions: Gynecologic cancer cell panel viability, ATPlite luminescence, 48 h; series mostly up to 57.5 µM
Procedure, shortened: as §1

[12] = tested on: Tov112D; conditions: Gynecologic cancer cell panel viability, ATPlite luminescence, 48 h; series mostly up to 57.5 µM
Procedure, shortened: as §1
% is set by controls: 0 for no effect and ±100 for the full control effect.

COC(=O)Cn1nc(-c2cccc(OC)c2)c2ccccc21
inactive: Potency [1] | Potency [2] | outcome [3] | Potency [4] | Potency [5] | Potency [6] | Potency [7] | Potency [8] | Potency [9] | Potency [10] | Potency [11] | Potency [12]

CCC(=O)N1CCc2cc(OC)c(O)cc2C1
inactive: Potency [1] | Potency [2] | outcome [3] | Potency [4] | Potency [5] | Potency [6] | Potency [7] | Potency [8] | Potency [9] | Potency [10] | Potency [11] | Potency [12]

O=C(NCCN1CCCC1)c1cc(-c2ccc(CN3CCOCC3)cc2)nc2ccc(F)cc12
inactive: Potency [1] | Potency [2] | outcome [3] | Potency [4] | Potency [5] | Potency [6] | Potency [7] | Potency [8] | Potency [9] | Potency [10] | Potency [11] | Potency [12]

C/C(=C\CC[C@H](CO)[C@@H]1CC[C@]2(C)C3=C(CC[C@@]12C)[C@@]1(C)CCC(=O)C(C)(C)C1CC3)C(=O)O (stereo not given in full)
inactive: Potency [1] | Potency [2] | outcome [3] | Potency [4] | Potency [5] | Potency [6] | Potency [7] | Potency [8] | Potency [9] | Potency [10] | Potency [11] | Potency [12]

CC1CCC2C(C)(C)[C@H](O)CC[C@]2(C)C12Cc1c(O)cc3c(c1O2)CN(C(CCC(=O)O)C(=O)O)C3=O (stereo not given in full)
inactive: Potency [1] | Potency [2] | outcome [3] | Potency [4] | Potency [5] | Potency [6] | Potency [7] | Potency [8] | Potency [9] | Potency [10] | Potency [11] | Potency [12]

C=C1C(=O)OC[C@H]2C(C(=O)O)=CC3CC(C)(C)C[C@@]132 (stereo not given in full)
inactive: Potency [1] | Potency [2] | outcome [3] | Potency [4] | Potency [5] | Potency [6] | Potency [7] | Potency [8] | Potency [9] | Potency [10] | Potency [11] | Potency [12]

Cc1cn(C[C@H](N)C(=O)O)c(=O)n(Cc2ccsc2C(=O)O)c1=O
inactive: Potency [1] | Potency [2] | outcome [3] | Potency [4] | Potency [5] | Potency [6] | Potency [7] | Potency [8] | Potency [9] | Potency [10] | Potency [11] | Potency [12]

CC(=O)/C=C/C1(O)C(C)CC(O[C@@H]2O[C@H](CO)[C@@H](O)[C@H](O)[C@H]2O)CC1(C)C (stereo not given in full)
inactive: Potency [1] | Potency [2] | outcome [3] | Potency [4] | Potency [5] | Potency [6] | Potency [7] | Potency [8] | Potency [9] | Potency [10] | Potency [11] | Potency [12]

O=C(/C=C/c1ccccc1)O[C@@H]1[C@@H](CO)O[C@@](CO)(O[C@H]2O[C@H](CO)[C@@H](O)[C@H](O)[C@H]2O)[C@H]1O
inactive: Potency [1] | Potency [2] | outcome [3] | Potency [4] | Potency [5] | Potency [6] | Potency [7] | Potency [8] | Potency [9] | Potency [10] | Potency [11] | Potency [12]

COc1cc(C(=O)OC[C@@]2(O)CO[C@@H](O[C@H]3[C@H](Oc4ccc(O)cc4)O[C@H](CO)[C@@H](O)[C@@H]3O)[C@@H]2O)cc(OC)c1O
inactive: Potency [1] | Potency [2] | outcome [3] | Potency [4] | Potency [5] | Potency [6] | Potency [7] | Potency [8] | Potency [9] | Potency [10] | Potency [11] | Potency [12]

C=C1CCC2(OC1)OC1CC3C4CC=C5CC(O)CC(O[C@@H]6OC[C@H](OC(=O)C(O)C(C)CC)[C@H](O)[C@H]6O[C@@H]6O[C@@H](C)[C@H](O)[C@@H](O)[C@H]6O)C5(C)C4CCC3(C)C1C2C (stereo not given in full)
inactive: activity change, negative = cytotoxicity [1] 4.8% [at 11.6 µM] | activity change, negative = cytotoxicity [2] 21.8% [at 11.6 µM] | activity change, negative = cytotoxicity [3] 19.8% [at 11.6 µM] | activity change, negative = cytotoxicity [4] -3.44% [at 11.6 µM] | activity change, negative = cytotoxicity [5] 13.3% [at 11.6 µM] | activity change, negative = cytotoxicity [6] 16.6% [at 11.6 µM] | activity change, negative = cytotoxicity [7] 16.8% [at 11.6 µM] | activity change, negative = cytotoxicity [8] -4.79% [at 11.6 µM] | activity change, negative = cytotoxicity [9] -0.0668% [at 11.6 µM] | activity change, negative = cytotoxicity [10] 6.52% [at 11.6 µM] | activity change, negative = cytotoxicity [11] 15.3% [at 11.6 µM] | activity change, negative = cytotoxicity [12] 19.2% [at 11.6 µM]

O=C(O[C@H]1[C@H](Oc2ccc(O)cc2CO)O[C@H](CO)[C@@H](O)[C@@H]1O)c1ccccc1
inactive: Potency [1] | Potency [2] | outcome [3] | Potency [4] | Potency [5] | Potency [6] | Potency [7] | Potency [8] | Potency [9] | Potency [10] | Potency [11] | Potency [12]

C[C@]12CC[C@@H]3c4ccc(O)cc4CC[C@H]3[C@@H]1C[C@@H](O[C@@H]1O[C@H](C(=O)O)[C@@H](O)[C@H](O)[C@H]1O)[C@@H]2O
inactive: Potency [1] | Potency [2] | outcome [3] | Potency [4] | Potency [5] | Potency [6] | Potency [7] | Potency [8] | Potency [9] | Potency [10] | Potency [11] | Potency [12]

CCCC1=CC2=C(CO1)C(=O)C(C)(O)C(OC(=O)c1c(C)cc(OC)cc1O)C2 (stereo not given)
inactive: Potency [1] | Potency [2] | outcome [3] | Potency [4] | Potency [5] | Potency [6] | Potency [7] | Potency [8] | Potency [9] | Potency [10] | Potency [11] | Potency [12]

CSCC[C@H](NC(=O)[C@H](CO)NC(=O)[C@H](CCC(=O)O)NC(C)=O)C(=O)N[C@H](C=O)CC(=O)O (Ac-ESMD-aldehyde)
inactive: activity change, negative = cytotoxicity [1] 13.1% [at 11.6 µM] | activity change, negative = cytotoxicity [2] 15.6% [at 11.6 µM] | activity change, negative = cytotoxicity [3] 18.4% [at 11.6 µM] | activity change, negative = cytotoxicity [4] 5.54% [at 11.6 µM] | activity change, negative = cytotoxicity [5] 13.1% [at 11.6 µM] | activity change, negative = cytotoxicity [6] 8.08% [at 11.6 µM] | activity change, negative = cytotoxicity [7] 19.7% [at 11.6 µM] | activity change, negative = cytotoxicity [8] -2.74% [at 11.6 µM] | activity change, negative = cytotoxicity [9] -0.0533% [at 11.6 µM] | activity change, negative = cytotoxicity [10] 3.55% [at 11.6 µM] | activity change, negative = cytotoxicity [11] -0.444% [at 11.6 µM] | activity change, negative = cytotoxicity [12] 6.37% [at 11.6 µM]
